About 83,000 compounds went through this panel and 20% of them were active in at least one assay; those are over-represented in the sample as a whole.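 Assay: single dose, 48 h. Readout: percent growth (0 = no net growth; negative = cell death). Active: <10.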 Unmarked numbers belong to inactive results. The source made the active and inactive calls.

The test system of the first assay is SK-MEL-5 melanoma. The assay is described as follows: NCI-60 one-dose screen, 48 h (100 = growth as untreated, 0 = no growth, -100 = all killed). As to conditions: 10 µM unless noted.
With `CC(=O)OC[C@H]1OC(Sc2sc(C(=O)c3ccc(C)cc3)c(N)c2-c2nc3ccccc3s2)[C@H](OC(C)=O)[C@@H](OC(C)=O)[C@@H]1OC(C)=O` (stereo not given in full), the growth is 45.5%.

`COC1=C(C)C(=O)c2c(c(CCCl)c3n2CCC3O)C1=O` (stereo not given): the growth is -51% (active).

Consider `Oc1ccc(C#CCOc2ccccc2)cc1CNCCN(Cc1ccccn1)Cc1ccccn1`, for which the growth is 1.89% (active).

Regarding `CCc1nnc(NC(=O)c2nnn(-c3ccccc3)c2-c2ccco2)s1`, the growth is 83.2%.

As for `CNc1nc2c(s1)C(c1cccc(F)c1)CC(=O)N2` (stereo not given), the growth was 101%.

For the compound `CC(=O)O.CN1[CH-]N(Cc2ccc(C#N)cc2)c2ccccc21.[Ag+]`, the growth is 41.7%.

As for `O=C(Nc1ccc(F)cc1F)c1cc(F)ccc1O`, the growth was -59.1% (active).

Turning to `CCc1ccc(Oc2c(-c3ccc(OCc4ccc(Cl)cc4)cc3O)nn(C)c2C(F)(F)F)cc1`, the growth is -76.4% (active).

Regarding `CCC(=O)Nc1ccc(-c2nc(-c3cccc(OC)c3)c(-c3ccnc(Br)c3)[nH]2)cc1`, the growth was 47.8%.

Take `CC(=O)CC(c1ccccc1)c1c(C)[nH]c2ccccc12` (stereo not given): the growth was 99.3%.

Turning to `Cc1nc2cnc(N)c(C#Cc3cncc(C(=O)Nc4ccc(CN5CCN(C)CC5)c(C(F)(F)F)c4)c3)c2nc1C`, the growth was 26.6%.

In the case of `COc1ccc(-c2nc(NCCO)[nH]c(=O)c2C#N)cc1`, the growth is 107%.

`COc1ccn2c(C(C)=O)cc(C(=O)c3ccc4c(c3)Sc3ccccc3N4)c2c1`: the growth is -39.7% (active).

Turning to `COC(=O)C(Cc1ccccc1)NC(=O)NC(=O)NC(=O)CI` (stereo not given), the growth is 89.7%.

Regarding `O=C1CCC(C(=O)NCCNCCNC(=O)C2CCC(=O)N2)N1` (stereo not given), the growth is 91.3%.

On to `C(=N/Nc1ncnc2nc[nH]c12)/c1ccccn1`, for which the growth was 16.9%.

Turning to `CCCCCCCCCCCCCCCCCCOc1ccc(CC(=O)OCC[N+](C)(C)C)cc1`, the growth is 103%.

`COc1ccc([C@H]2c3cc(OC)c(OC)cc3C=C(C=O)C2CO)cc1OC` (stereo not given in full): the growth was 24.6%.

Regarding `Cc1nn(-c2ccccc2)c(-n2ccnc2)c1/C=N/Nc1nc(-c2ccc(Cl)c(Cl)c2)cs1`, the growth is 26.5%.

`Cc1cccc2c3c(sc12)C(c1ccc(Cl)cc1)C(C#N)=C(/N=C/c1ccc(Cl)cc1)O3` (stereo not given): the growth is 26.4%.

For `Cc1ccc2c(-c3cc(-c4ccccc4)nc(N)c3C#N)cc(=O)oc2c1`, the growth is 97%.

For the compound `Cc1ncc(C(=O)Nc2ccc(CN3CCN(C)CC3)c(C(F)(F)F)c2)cc1C#Cc1ccc(N)nc1`, the growth is -100% (active).

In the case of `COc1ccc(CN2c3ccccc3Sc3ccccc32)c(F)c1`, the growth is 25.8%.

Turning to `COc1ccc(-c2ncnc3c2ncn3CC#CCCl)cc1`, the growth is 62.5%.

`COc1ccc(C(=O)C[C@]2(O)C(=O)Nc3c(Cl)ccc(Cl)c32)cc1`: the growth is 34.6%.

`c1ccc2c(-c3nc(-c4c[nH]c5ccncc45)cs3)c[nH]c2c1`: the growth is 51.1%.

As for `C=CCNc1ccc2c3c(cccc13)C(=O)N(N1C(=O)c3cccc4cccc(c34)C1=O)C2=O`, the growth was 102%.

On to `N#Cc1c(-c2ccccc2)nc(SCC(=O)Nc2nc(-c3ccc(Cl)cc3)cs2)[nH]c1=O`, for which the growth is 97.9%.

For `COc1cc(C(=O)/C=C/c2c(Cl)nc3sccn23)cc(OC)c1OC`, the growth is 86.4%.

Take `COc1ccc(-c2cc(-c3ccc(Cl)cc3)c(C#N)c(=O)n2CCCCCC(=O)Nc2ccccc2N)cc1`: the growth was -79.7% (active).

For the compound `COc1cccc(/C=C2\C=C(c3ccccc3)N(Cc3ccccc3)C2=O)c1`, the growth is 34.8%.

As to `CCOC(=O)c1cn2ncnc(Oc3ccc(NC(=O)NCCN(C)C)c(Cl)c3)c2c1C`, the growth is 60.9%.

Consider `COc1ccc(N2C(=O)C(Oc3ccccc3)C2c2ccc(C)cc2)cc1` (stereo not given), for which the growth is 104%.

On to `O=[N+]([O-])c1ccc(Cl)c(-c2cc(CCCCO)on2)c1`, for which the growth was 104%.

On to `COc1cccc2nc3n(c12)C(c1c(F)cccc1F)SC3` (stereo not given), for which the growth was 86%.

For `Cc1ccc(S(=O)(=O)N/N=C/C2(c3ccccc3)CC2)cc1`, the growth was 105%.

A further assay concerns UACC-62 melanoma. Described as above. As to conditions: 10 µM unless noted.
For the compound `CC(=O)OC[C@H]1OC(Sc2sc(C(=O)c3ccc(C)cc3)c(N)c2-c2nc3ccccc3s2)[C@H](OC(C)=O)[C@@H](OC(C)=O)[C@@H]1OC(C)=O` (stereo not given in full), the growth is 55.8%.

For `COC1=C(C)C(=O)c2c(c(CCCl)c3n2CCC3O)C1=O` (stereo not given), the growth was -60.5% (active).

`CCc1nnc(NC(=O)c2nnn(-c3ccccc3)c2-c2ccco2)s1`: the growth was 86.5%.

As for `CNc1nc2c(s1)C(c1cccc(F)c1)CC(=O)N2` (stereo not given), the growth is 92.3%.

With `CC(=O)O.CN1[CH-]N(Cc2ccc(C#N)cc2)c2ccccc21.[Ag+]`, the growth is 112%.

Take `CCc1ccc(Oc2c(-c3ccc(OCc4ccc(Cl)cc4)cc3O)nn(C)c2C(F)(F)F)cc1`: the growth is -2.19% (active).

Consider `CCC(=O)Nc1ccc(-c2nc(-c3cccc(OC)c3)c(-c3ccnc(Br)c3)[nH]2)cc1`, for which the growth was 48.8%.

As to `CC/C=C\C[C@@H](O)C/C=C1/C(=O)C=C[C@H]1C/C=C\CCCC(=O)OC`, the growth was -50.6% (active).

As for `CC(=O)CC(c1ccccc1)c1c(C)[nH]c2ccccc12` (stereo not given), the growth is 86.7%.

Turning to `Cc1nc2cnc(N)c(C#Cc3cncc(C(=O)Nc4ccc(CN5CCN(C)CC5)c(C(F)(F)F)c4)c3)c2nc1C`, the growth was -19.7% (active).

As for `COc1ccc(-c2nc(NCCO)[nH]c(=O)c2C#N)cc1`, the growth was 102%.

`COc1ccn2c(C(C)=O)cc(C(=O)c3ccc4c(c3)Sc3ccccc3N4)c2c1`: the growth is 35.9%.

For `COC(=O)C(Cc1ccccc1)NC(=O)NC(=O)NC(=O)CI` (stereo not given), the growth is 6.21% (active).

`O=C1CCC(C(=O)NCCNCCNC(=O)C2CCC(=O)N2)N1` (stereo not given): the growth is 99.4%.

`C(=N/Nc1ncnc2nc[nH]c12)/c1ccccn1`: the growth was 27%.

For the compound `CCCCCCCCCCCCCCCCCCOc1ccc(CC(=O)OCC[N+](C)(C)C)cc1`, the growth is 97.4%.

Regarding `COc1ccc([C@H]2c3cc(OC)c(OC)cc3C=C(C=O)C2CO)cc1OC` (stereo not given in full), the growth was 33.9%.

Take `Cc1nn(-c2ccccc2)c(-n2ccnc2)c1/C=N/Nc1nc(-c2ccc(Cl)c(Cl)c2)cs1`: the growth is 71.4%.

Take `Cc1ccc2c(n1)C(=O)C(Cl)=C(Nc1ccccc1C(C)C)C2=O`: the growth is 45.2%.

As to `Cc1cccc2c3c(sc12)C(c1ccc(Cl)cc1)C(C#N)=C(/N=C/c1ccc(Cl)cc1)O3` (stereo not given), the growth is 13.1%.

Consider `Cc1ccc2c(-c3cc(-c4ccccc4)nc(N)c3C#N)cc(=O)oc2c1`, for which the growth was 90.1%.

As to `Cc1ncc(C(=O)Nc2ccc(CN3CCN(C)CC3)c(C(F)(F)F)c2)cc1C#Cc1ccc(N)nc1`, the growth is -70.2% (active).

In the case of `COc1ccc(-c2ncnc3c2ncn3CC#CCCl)cc1`, the growth was 51.2%.

As to `COc1ccc(C(=O)C[C@]2(O)C(=O)Nc3c(Cl)ccc(Cl)c32)cc1`, the growth is 46.4%.

In the case of `c1ccc2c(-c3nc(-c4c[nH]c5ccncc45)cs3)c[nH]c2c1`, the growth is 87.1%.

Take `C=CCNc1ccc2c3c(cccc13)C(=O)N(N1C(=O)c3cccc4cccc(c34)C1=O)C2=O`: the growth was 95.7%.

With `N#Cc1c(-c2ccccc2)nc(SCC(=O)Nc2nc(-c3ccc(Cl)cc3)cs2)[nH]c1=O`, the growth was 88.4%.

As to `COc1cc(C(=O)/C=C/c2c(Cl)nc3sccn23)cc(OC)c1OC`, the growth was 78.7%.

Turning to `COc1ccc(-c2cc(-c3ccc(Cl)cc3)c(C#N)c(=O)n2CCCCCC(=O)Nc2ccccc2N)cc1`, the growth is 4.17% (active).

Regarding `COc1cccc(/C=C2\C=C(c3ccccc3)N(Cc3ccccc3)C2=O)c1`, the growth was 38%.

With `COc1ccc(N2C(=O)C(Oc3ccccc3)C2c2ccc(C)cc2)cc1` (stereo not given), the growth is 102%.

Take `O=[N+]([O-])c1ccc(Cl)c(-c2cc(CCCCO)on2)c1`: the growth was 93.8%.

With `COc1cccc2nc3n(c12)C(c1c(F)cccc1F)SC3` (stereo not given), the growth was 77.5%.

On to `Cc1ccc(S(=O)(=O)N/N=C/C2(c3ccccc3)CC2)cc1`, for which the growth was 102%.
